Assay outcomes as filed in PubChem.
hgDAF12 agonist: agonists of H. glycines DAF-12 nuclear receptor; HEK293 GAL4-hgDAF12 UAS-luciferase reporter, agonist luminescence; normalized to butyrate control; activation, % at 6.8 µM; 370,000 compounds, 1.8% hits;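 active = activation above a cutoff set at the mean of all screened compounds plus 3 SD, cut at about 10% in these data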;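 also: 0% = DMSO wells and 100% = sodium butyrate wells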
AHR activator: activators of human aryl hydrocarbon receptor; activation, % at 5 µM; AID 2796; P35869; AHR-responsive luciferase reporter cells, luminescence; 320,000 compounds, 2.5% hits; in the data active = activation above about 47%;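 also: 0% = vehicle wells and 100% = reference agonist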
Target sequence (P35869 whole entry, looked up): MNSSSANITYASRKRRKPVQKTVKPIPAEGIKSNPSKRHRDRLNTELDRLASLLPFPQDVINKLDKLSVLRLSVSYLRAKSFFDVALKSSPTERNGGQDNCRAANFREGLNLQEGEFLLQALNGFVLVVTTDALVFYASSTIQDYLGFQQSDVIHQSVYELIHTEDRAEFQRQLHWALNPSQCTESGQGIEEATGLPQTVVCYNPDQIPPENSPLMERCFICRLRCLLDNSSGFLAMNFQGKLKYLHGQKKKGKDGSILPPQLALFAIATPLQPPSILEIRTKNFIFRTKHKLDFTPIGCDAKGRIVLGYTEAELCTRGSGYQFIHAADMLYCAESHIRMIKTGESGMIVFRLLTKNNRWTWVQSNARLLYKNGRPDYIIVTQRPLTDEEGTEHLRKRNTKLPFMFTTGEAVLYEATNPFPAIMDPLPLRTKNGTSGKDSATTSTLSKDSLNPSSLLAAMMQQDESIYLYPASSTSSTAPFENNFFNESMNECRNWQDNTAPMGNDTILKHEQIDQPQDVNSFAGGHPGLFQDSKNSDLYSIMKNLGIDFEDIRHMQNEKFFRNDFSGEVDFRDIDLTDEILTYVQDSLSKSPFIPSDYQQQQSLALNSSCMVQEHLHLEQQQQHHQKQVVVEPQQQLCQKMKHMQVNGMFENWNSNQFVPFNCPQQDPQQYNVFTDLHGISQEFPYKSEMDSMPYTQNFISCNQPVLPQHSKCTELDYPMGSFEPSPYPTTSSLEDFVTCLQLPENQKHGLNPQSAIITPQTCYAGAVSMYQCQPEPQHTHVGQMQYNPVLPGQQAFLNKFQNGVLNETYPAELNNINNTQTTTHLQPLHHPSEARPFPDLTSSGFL
hcDAF-12 act: H. contortus DAF-12 activation, primary screen; HEK293 hcDAF-12 lit1-tk-luc reporter, luminescence; 0% DMSO, 100% Δ7-dafachronic acid; activation, % at 6.8 µM; 370,000 compounds, 1.4% hits;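 active = activation above the mean of all tested compounds plus 3 SD, cut at about 5.5% in these data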;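 also: 100% = response to 3 µM Δ7-dafachronic acid high control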
DAX1 inh-1: DAX1 (NR0B1) inhibition, primary screen; HEK293T StAR-luciferase reporter, SF-1/DAX-1 repression relief; inhibition, % at 6.8 µM; 370,000 compounds, 1.1% hits; AID 652010;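 active = inhibition above the mean over all tested compounds plus 3 SD, cut at about 3.6% in these data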;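 also: 0% = DAX-1 cells with DMSO and 100% = cells lacking DAX-1 with DMSO; higher inhibition means more luminescence from relief of DAX-1 repression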
ssDAF-12 act: activates DAF-12 receptor from parasite S. stercoralis; AID 652126; activation, % at 6.8 µM; HEK293 ssDAF-12/GRIP1 lit1-tk-luc reporter, luminescence; % of 3 µM dafachronic acid response; 370,000 compounds, 1% hits;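 active = activation above the mean over all tested compounds plus 3 SD, cut at about 0.9% in these data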;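 also: 0% = DMSO-only wells and 100% = 3 µM delta7-dafachronic acid wells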
DAX1 inh-2: inhibits human nuclear receptor DAX1; inhibition, % at 6.75 µM; HEK293 Gal4-DAX1 luciferase reporter, luminescence; 340,000 compounds, 0.99% hits; AID 504766; P51843;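 active = inhibition above the mean over all tested compounds plus 3 SD, cut at about 4.2% in these data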;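 also: 0% = DAX1-transfected cells with DMSO and 100% = empty-vector control cells with DMSO; inhibition shows as a rise in luminescence from relieved DAX1 repression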
* hit, by the source's call. In the library only some 5.7% were active in any assay of this set; here they are far more common.

O=C(NCCSc1ccccc1)c1ccccc1Cl was read as hgDAF12 agonist 15*, AHR activator -1, hcDAF-12 act 1, DAX1 inh-1 3, ssDAF-12 act 0 and DAX1 inh-2 1.
CNS(=O)(=O)c1ccc2nc(NC(=O)c3ccc(N4C(=O)CCC4=O)cc3)sc2c1 was read as hgDAF12 agonist -2, AHR activator -1, hcDAF-12 act -2, DAX1 inh-1 -1, ssDAF-12 act -2 and DAX1 inh-2 1.
`Cc1ccccc1-c1cc(C(=O)NCc2ccco2)n(CC2CC(c3cccnc3)=NO2)n1` (configuration not stated) gave hgDAF12 agonist 2, AHR activator -1, hcDAF-12 act -1, DAX1 inh-1 -1, ssDAF-12 act -2 and DAX1 inh-2 -2.
CN1C(=O)C2(N=c3ccccc3=N2)c2ccccc21 was read as AHR activator 51* and DAX1 inh-2 -1.
`COc1ccccc1NC(=O)CCN1C(=O)c2ccccc2S1(=O)=O` gave hgDAF12 agonist 1, AHR activator 7, hcDAF-12 act -1, DAX1 inh-1 -1, ssDAF-12 act 0 and DAX1 inh-2 2.
`COc1ccc(Cc2c(-c3ccc(F)cc3)nc3cc(C)c(Br)c(C)n23)c(C)c1` gave hgDAF12 agonist 10, hcDAF-12 act 5.7*, DAX1 inh-1 1 and ssDAF-12 act 2.2*.
`O=S(=O)(Cc1ccccc1)N1CCc2ccccc2C1` gave hgDAF12 agonist -2, AHR activator 15, hcDAF-12 act -2, DAX1 inh-1 1, ssDAF-12 act -1 and DAX1 inh-2 1.
`CC(C)c1ccc(NC(=O)CSc2n[nH]c(=O)n2-c2ccc3c(c2)OCCO3)cc1` gave hgDAF12 agonist -2, AHR activator 7, hcDAF-12 act -3, DAX1 inh-1 -1 and ssDAF-12 act -1.
O=C(Nc1ccc2oc(-c3ccccc3)nc2c1)c1ccc2c(c1)OCCO2 was read as hgDAF12 agonist -5, AHR activator -2, hcDAF-12 act -2, DAX1 inh-1 -2, ssDAF-12 act -2 and DAX1 inh-2 -1.
Screening O=C(O)c1ccc(/C=N/n2cc(-c3ccccc3)[nH]c2=S)cc1 returned hgDAF12 agonist 3, AHR activator 6, hcDAF-12 act 1, DAX1 inh-1 0, ssDAF-12 act -1 and DAX1 inh-2 -1.
For CC(=O)N(CCc1cccc(C)c1)Cc1cc2cc(C)ccc2[nH]c1=O the results were hgDAF12 agonist 3, AHR activator 49*, hcDAF-12 act -2, DAX1 inh-1 0, ssDAF-12 act -2 and DAX1 inh-2 0.
`CCCC1CCC(=NNS(=O)(=O)c2ccc(C)c([N+](=O)[O-])c2)CC1` (configuration not stated) gave hgDAF12 agonist 2, AHR activator 0, hcDAF-12 act -1, DAX1 inh-1 0, ssDAF-12 act -1 and DAX1 inh-2 0.
CNc1cc(CSc2ccc(Cl)cc2)nc(C)n1 was read as hgDAF12 agonist 8, AHR activator 68*, hcDAF-12 act 2, DAX1 inh-1 2, ssDAF-12 act -1 and DAX1 inh-2 3.
COc1cccc(NC(=S)N(CCCN2CCCC2)Cc2cccn2Cc2ccc(Cl)cc2)c1 was read as AHR activator 2 and DAX1 inh-2 4.4*.
Screening COc1cccc(C2CCCCN(C)C2=O)c1 (configuration not stated) returned hgDAF12 agonist 0, AHR activator -3, hcDAF-12 act -2, DAX1 inh-1 1, ssDAF-12 act -2 and DAX1 inh-2 4.6*.
For Cc1cccc(-c2nc(NCCCN3CCOCC3)c3ccccc3n2)c1 the results were hgDAF12 agonist 3, AHR activator 52*, hcDAF-12 act 1, DAX1 inh-1 -1, ssDAF-12 act -1 and DAX1 inh-2 1.
`N#CCc1nc(-c2cc3ccccc3oc2=O)cs1` gave hgDAF12 agonist 6, AHR activator -2, hcDAF-12 act -1, DAX1 inh-1 0, ssDAF-12 act -1 and DAX1 inh-2 3.
CC(C)c1ccc(NC(=O)CCNC(=O)N2CC(=O)Nc3ccccc32)cc1 was read as hgDAF12 agonist 0, AHR activator 10, hcDAF-12 act -1, DAX1 inh-1 3.9*, ssDAF-12 act -1 and DAX1 inh-2 0.
COc1cc(-c2nnc(-c3cc(-c4ccccc4)nc4ccccc34)o2)cc(OC)c1OC was read as hgDAF12 agonist 0, hcDAF-12 act 1, DAX1 inh-1 0, ssDAF-12 act 1.2* and DAX1 inh-2 2.
`Cc1onc(-c2ccccc2)c1C(O)c1ccc(F)cc1` (configuration not stated) gave hgDAF12 agonist 2, AHR activator 0, hcDAF-12 act 0, DAX1 inh-1 0, ssDAF-12 act -1 and DAX1 inh-2 0.
`CCCSc1nnc(CNC(=O)C23CC4CC(CC(C4)C2)C3)n1Cc1ccccc1` gave hgDAF12 agonist -1, AHR activator -2, hcDAF-12 act 0, DAX1 inh-1 0, ssDAF-12 act -1 and DAX1 inh-2 -2.
Screening CC(C)NC(=O)C1(C)CCCN1Cc1ccccc1C#N (configuration not stated) returned hgDAF12 agonist 0, hcDAF-12 act -1, DAX1 inh-1 0 and ssDAF-12 act 0.
For O=C(Nc1ccnc(-c2cccnc2)n1)c1cccs1 the results were hgDAF12 agonist -1, AHR activator 64*, hcDAF-12 act 1, DAX1 inh-1 -1, ssDAF-12 act -1 and DAX1 inh-2 -1.
Screening COc1ccc(NC(=O)CSc2nnc(-c3ccccn3)n2N)cc1 returned hgDAF12 agonist 0, AHR activator 9, hcDAF-12 act 0, DAX1 inh-1 0, ssDAF-12 act -2 and DAX1 inh-2 1.
For Cc1occc1C(=O)NC(C)C12CC3CC(CC(C3)C1)C2 (configuration not stated) the results were hgDAF12 agonist 0, AHR activator 0, hcDAF-12 act -2, DAX1 inh-1 -1, ssDAF-12 act -1 and DAX1 inh-2 1.
Screening COc1ccc(OC)c(NC(=O)COC(=O)CSc2ccc(Cl)cc2)c1 returned hgDAF12 agonist 0, AHR activator 2, hcDAF-12 act 2, DAX1 inh-1 0, ssDAF-12 act -1 and DAX1 inh-2 1.
For CC1CCCC(NC(=O)COC(=O)/C=C/c2ccc(S(=O)(=O)N3CCOCC3)cc2)C1C (configuration not stated) the results were hgDAF12 agonist 3, AHR activator 1, hcDAF-12 act -1, DAX1 inh-1 0, ssDAF-12 act -1 and DAX1 inh-2 1.
